# Source: PubChem BioAssay (National Center for Advancing Translational Sciences (NCATS))
# A selection: hits, their analogues and other compounds. The true share with any hit is near 21%.
# Shiga toxin inh: inhibitors of Shiga toxin in Vero cells | Vero cells, Shiga toxin protein synthesis inhibition reporter | inhibition, % at 38.7 µM | 9.2% of 290,000 active | AID 2315; in the data active = inhibition mostly above about 28%, no sharp cut-off; inactive = mostly below about 43%; also: 0% is about no effect
# AMA1 RON2 block: AMA1-RON2 (P. falciparum) interaction inhibition. Potency, µM (doses to about 58.2 µM), for the others: at the top dose activity change, negative = inhibition, most hits filed as inhibitors. 0.2% of 360,000 active. AlphaScreen AMA1-biotinylated RON2 peptide binding;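 also: potency is read from the fitted curve at half-maximal effect; 0% = vehicle wells and -100% = peptide control; nearly all actives have a fitted effect of over 45% in size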
#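 AMA1 (3D7) with his tag at 25 nM final met compounds first, then biotinylated RON2 peptide at 25 nM; detection used donor plus acceptor beads, 10 µg/mL apiece, read by AlphaScreen after 30 min at room temperature.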
# HCV inhibitor: inhibitors of hepatitis C virus infection. Potency, µM (series often up to 41.8 µM), inactives show top-dose activity change, negative = inhibition, most hits filed as inhibitors. Huh7.5.1 HCVcc-Cre infection, luciferase reporter, 44 h. 3.4% of 340,000 active; also: potency is read from the fitted curve at half-maximal effect; % is scaled to controls: 0 for no effect and ±100 for the full control effect
#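 Infectious HCVcc-Cre (~0.5 moi) was added to cells just after compound, with cells seeded 4 h earlier at 1,000 per well. Luciferase activity after 44 h culture reported infection; substrate was incubated 15 min at room temperature before reading.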
# Pf growth 96h: inhibits malaria parasite growth, 96 h; Potency, µM (highest dose often 28.7 µM), inactives show at the highest dose activity change, negative = inhibition, actives largely listed as inhibitors; P. falciparum luciferase reporter growth, 96 h; 6.9% of 320,000 active; also: potency is read from the fitted curve at half-maximal effect; % is scaled to controls: 0 for no effect and ±100 for the full control effect
#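 Cell-based qHTS: luciferase-tagged P. falciparum in erythrocytes (2% hematocrit, 0.05% parasitemia final) incubated with compounds for 96 hours, 37 C, 5% CO2; luciferase detection reagent then added and luminescence measured.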
# Cycloheximide cs: affects cycloheximide protein synthesis inhibition readout, counter-screen; cell reporter, cycloheximide protein synthesis inhibition counterscreen; max response, %; 12% of 300,000 active; in the data active = max response mostly above about 13%, no sharp cut-off; inactive = mostly below about 14%; also: read at 38.3 µM for the half of the compounds with a filed dose; 0% is about no effect
# Pf growth 48h: inhibits P. falciparum growth in the first generation, 48 h. 5.9% of 310,000 active. P. falciparum luciferase growth in erythrocytes, 48 h. Potency, µM (doses to about 28.7 µM), without a hit: at the highest dose activity change, negative = inhibition, actives largely listed as inhibitors; also: potency is read from the fitted curve at half-maximal effect; % is scaled to controls: 0 for no effect and ±100 for the full control effect
#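 Read-out is firefly luciferase luminescence from an integrated reporter in P. falciparum, so falling signal marks reduced parasite growth. Infected erythrocytes were at 2% hematocrit and 0.1% parasitemia (final) in Albumax-supplemented RPMI 1640.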
# The depositor's hits bear a star; ? = inconclusive; nt = not tested or not shown; [ ] = remark or other dose. Unless noted, calls follow the shape of the dose curve; as a rule, active = well fitted curve in the direction sought with a large enough effect; inconclusive = small, poorly fitted or top-dose-only effect, or another doubt; inactive = no such curve, though single readings can be large; an effect the other way counts as inactive or inconclusive.
SMILES,Shiga toxin inh,AMA1 RON2 block,HCV inhibitor,Pf growth 96h,Cycloheximide cs,Pf growth 48h
CC(/C=N\NC(=O)c1cc(C)oc1C)=C\c1ccccc1,19,-11%,-17%,-20%,22*,0%
CC1CC(C)CN(C(=O)CCCn2c(=O)c3cccn3c3cccnc32)C1 (centres undefined),-1,-5%,-16%,12µM*,2,?
COc1cc(NC(=O)c2ccc([N+](=O)[O-])cc2)ccc1NC(=O)C(C)C,-14,20%,?,1%,2,70%
COCc1cc(CN2CCCC(C(=O)Nc3ccc(-c4ccco4)cc3)C2)ccc1OC (centres undefined),21,?,?,-13%,1,?
O=C(NCC1COc2ccccc2O1)c1cccc(S(=O)(=O)N2CCOCC2)c1 (centres undefined),nt,-4%,17%,?,nt,-3%
CS(=O)(=O)NN1C(=O)c2ccccc2NC12CCCC2,-6,11%,12%,-22%,-1,-5%
CCn1c(SCC(=O)Nc2nncs2)nnc1C(C)NC(=O)c1ccccc1Br (centres undefined),12,-19%,0%,-7%,-1,-9%
NC(Cc1ccc(C(F)(F)F)cc1)c1csc(Nc2ccc(C(=O)NCc3ccco3)cn2)n1 (centres undefined),nt,67%,nt,nt,nt,nt
CCCN1C(=O)c2ccc(C(=O)Nc3ccccc3C(=O)O)cc2C1=O,46,1%,7%,2%,16*,2%[0.00184 µM]
CC1(C(=O)NS(=O)(=O)Cc2ccccc2C(F)(F)F)CCN1C(=O)c1ccco1 (centres undefined),nt,-4%,nt,nt,nt,nt
CCc1nnc(N/N=C/c2ccccc2F)n1N,48,7%,-2%,-22%,10,28%
CC(C)(C)OC(=O)NCCc1nnc(S(=O)(=O)Cc2ccc(Cl)cc2Cl)o1,-4,-2%,?,8%,19*,-13%
CC(C)c1nc2cc(C(=O)NC(c3cccnc3)C(F)(F)F)ccc2o1 (centres undefined),24,13%,-18%,?,18*,10%
Cc1ccccc1NC(=O)NC1(C(=O)N2CCN(C)CC2)CCCCC1,7,-2%,5%,39%,-7,1%
Cc1ccc(-c2cc(C(=O)N3CCCc4ccccc43)no2)cc1,98*,5%,-23%,?,31*,?
Cc1ccc(/C=C/C(=O)O)cc1S(=O)(=O)N1CCc2ccccc21,3,-8%,16%,7%,-2,8%
COc1cccc(CNC(=O)[C@@H](C)N2C(=O)N3CCc4c([nH]c5ccc(OC)cc45)C3(C)C2=O)c1 (some centres undefined),-4,-22%,8.9µM*,?,-2,-50%
Cc1c(C(=O)N2CCN(S(=O)(=O)c3ccccc3)CC2)oc2ccc(Br)cc12,nt,2%,?,nt,nt,nt
COc1ccc(S(=O)(=O)N2CCN(C(=O)c3ccc4ccccc4n3)CC2)cc1,nt,-11%,16%,?,nt,?
C=CCNC(=O)c1c(CS(=O)(=O)c2ccccc2)noc1C(=O)NCc1ccccc1,nt,-1%,24%,51%,nt,19%
CC(=O)c1c(C)[nH]c(C(=O)OC(C)C(=O)Nc2ccc(C)c(S(=O)(=O)N3CCOCC3)c2)c1C (centres undefined),nt,0%,-7%,5.2µM*,nt,9.3µM*
COc1ccc(OC)c(NC(=S)N2CCN(C(=O)C3CCCO3)CC2)c1 (centres undefined),-3,-9%,-2%,-10%,1,6%
CCCc1cc(C(=O)NC(C)C2CCCO2)cs1 (centres undefined),71*,-14%,3%,22%,40*,112%
COc1ccc(C(=O)NCC(=O)Nc2ccc(-c3ccccc3)cc2)cc1,26,4%,15%,17%,-1,0%
CC(C)NC(=S)N/N=C1\CCCCc2ccccc21,-11,43%,?,?,-8,?
